Fam108B inh = blocks mouse Fam108B hydrolase in RBBP9 counter-screen | hit rate 0.33% among 300,000 | inhibition, % at 9.51 µM | recombinant Fam108B, FP-Rh probe fluorescence polarization;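 active = inhibition above the screen mean inhibition plus 3 SD, computed separately per campaign, cut at about 18% in these data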;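 also: inhibitors lower polarization as less probe binds the enzyme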
PREPL inhibitor = inhibitors of human prolyl oligopeptidase-like enzyme PREPL; Q4J6C6; recombinant PREPL, fluorescence polarization activity-based probe; inhibition, % at 5.96 µM; hit rate 0.68% among 320,000; AID 2751; in the data active = inhibition above about 43%;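 also: 0% = enzyme with DMSO and 100% = wells lacking enzyme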
LYPLA2 inh = LYPLA2 (human) inhibition in PME1 counter-screen; recombinant LYPLA2, FP-Rh probe fluorescence polarization; inhibition, % at 5.9 µM; hit rate 0.38% among 320,000; AID 2177;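 active = inhibition above the screen-wide mean plus 3 SD, limit set per campaign, cut at about 26% in these data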;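 also: 0% = LYPLA2 with DMSO and 100% = wells lacking LYPLA2 enzyme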
PME-1 inh = PME-1 (human) inhibition | Q9Y570 | recombinant PME-1, FP-Rh probe fluorescence polarization | inhibition, % at 5.9 µM | hit rate 0.53% among 320,000 | AID 2130;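 active = inhibition above the campaign mean of all compounds plus 3 SD, cut at about 26% in these data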;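 also: competitive labeling of PME-1 active site by serine hydrolase directed probe; 0% = PME-1 with DMSO and 100% = wells lacking PME-1 enzyme; inhibitors block probe labeling so polarization falls and inhibition rises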
Target sequence (Q9Y570 whole entry, looked up): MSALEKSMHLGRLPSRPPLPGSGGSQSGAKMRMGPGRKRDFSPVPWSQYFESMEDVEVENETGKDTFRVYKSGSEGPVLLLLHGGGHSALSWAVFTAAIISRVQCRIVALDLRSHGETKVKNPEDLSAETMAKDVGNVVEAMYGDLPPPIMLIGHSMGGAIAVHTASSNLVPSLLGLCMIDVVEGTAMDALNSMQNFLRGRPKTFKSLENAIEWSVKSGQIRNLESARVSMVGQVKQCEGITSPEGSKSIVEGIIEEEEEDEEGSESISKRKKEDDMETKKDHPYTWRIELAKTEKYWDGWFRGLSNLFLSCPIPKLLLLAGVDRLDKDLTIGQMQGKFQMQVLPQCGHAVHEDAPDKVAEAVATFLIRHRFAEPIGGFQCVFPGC
LYPLA1 counter = LYPLA1 (human) inhibition in PME1 counter-screen; inhibition, % at 5.9 µM; hit rate 0.16% among 320,000; O75608; recombinant LYPLA1, FP-Rh probe fluorescence polarization;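 active = inhibition above the mean of all tested compounds plus 3 SD, set per campaign, cut at about 14% in these data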;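 also: inhibitors block serine hydrolase probe labeling of LYPLA1 so polarization falls; 0% = enzyme with DMSO and 100% = wells lacking LYPLA1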
GSTO1 counter = blocks human GSTO1 in RBBP9 counter-screen; P78417; recombinant GSTO1, activity-based probe fluorescence polarization; inhibition, % at 5.96 µM; hit rate 1.1% among 300,000; AID 1974;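 active = inhibition above the campaign mean inhibition plus 3 SD, cut at about 35% in these data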;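 also: 0% = GSTO1-1 with DMSO and 100% = wells lacking GSTO1-1 enzyme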
Target sequence (P78417 whole entry, looked up): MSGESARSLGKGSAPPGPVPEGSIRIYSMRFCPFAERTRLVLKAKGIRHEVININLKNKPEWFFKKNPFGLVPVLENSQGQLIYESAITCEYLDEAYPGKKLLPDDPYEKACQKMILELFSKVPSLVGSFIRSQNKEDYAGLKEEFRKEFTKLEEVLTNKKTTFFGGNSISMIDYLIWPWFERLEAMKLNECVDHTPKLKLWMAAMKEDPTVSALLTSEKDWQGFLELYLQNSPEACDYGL
LYPLA2 conf = counter-screen for PME1 inhibitors: confirmation of human LYPLA2 inhibitors; shares compounds with LYPLA2 inh; hit rate 72% among 1,100; AID 2232; recombinant LYPLA2, FP-Rh probe fluorescence polarization; inhibition, % at 5.9 µM;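 active = mean inhibition across replicates above the hit cutoff set in the primary screen, cut at about 26% in these data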;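 also: blocked labeling of the enzyme by serine hydrolase FP-Rh probe lowers polarization; 0% = enzyme with DMSO and 100% = wells lacking LYPLA2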
LYPLA2 ABPP = blocks human acyl-protein thioesterase 2 in gel ABPP; hit rate 30% among 150; inhibition, % at 20 µM; AID 652029; rhLYPLA2 in mouse brain proteome, gel ABPP FP-Rh; shares compounds with LYPLA2 inh;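 active = inhibition of LYPLA2 enzyme probe labeling above about 50%, limit read from the data; inactive = inhibition below that limit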;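 also: loss of FP-Rh probe labeling of the LYPLA2 gel band measured as band density; 0% = DMSO only control band and 100% = blank gel background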
Starred values were filed as active, the others as inactive; / = no result shown. A selection: hits, their analogues and other compounds. The true share with any hit is near 1.9%.

SMILES	Fam108B inh	PREPL inhibitor	LYPLA2 inh	PME-1 inh	LYPLA1 counter	GSTO1 counter	LYPLA2 conf	others
O=C(Nc1ccc(F)cc1)C1CC(=O)N(Cc2ccco2)C1 (stereo not given)	-1	-2	-5	1	-5	-1	/
Cc1cccc(CCN(CC(=O)NCc2ccc(F)cc2)C(=O)c2csnn2)c1	2	-3	-1	0	-1	-10	/
O=C(NCc1ccc(Cl)cc1)NCC(F)(F)F	-2	1	33*	2	1	1	-3
CCC(C(=O)NCC1CCCO1)N(Cc1ccccc1)C(=O)CNS(=O)(=O)c1ccccc1 (stereo not given)	2	-3	1	5	0	5	/
CCOc1ccc(CCNC(=O)c2c(C)nn(-c3ccccc3)c2Cl)cc1OCC	2	12	-1	2	-3	-3	/
Cc1ccc2c(c1)c1c(n2CC(O)Cn2c(C)nc3ccccc32)CCCC1 (stereo not given)	-1	9	2	4	2	2	/
Cc1cccc(NC(=O)Cn2nnc3sc4c(c3c2=O)CC(C)(C)OC4)c1	-2	4	39*	-2	-1	0	48*
O=[N+]([O-])c1cc(-n2cnnn2)ccc1N1CCC(Cc2ccccc2)CC1	7	37	28*	8	2	-1	34*
COc1cc2c(cc1NC(=O)CSc1nnc(Cc3cccs3)n1Cc1ccco1)oc1ccccc12	-9	5	-10	-11	-10	14	/
CC(=O)Nc1ccc(N2CCN(c3ccc(C(F)(F)F)cn3)CC2)nc1	-4	13	52*	-2	4	0	51*	LYPLA2 ABPP=27
Cc1sc2ncnc(OCC(=O)c3ccc(S(=O)(=O)N4CCCC4)cc3)c2c1C	3	26	28*	6	-8	2	15
Cc1ccc(C(=O)N2CC(=O)Nc3ccc(F)cc3C2c2ccc(F)cc2)cc1[N+](=O)[O-] (stereo not given)	0	7	34*	0	-2	1	30*
Cc1cccc(NC(=O)CN2C(=O)S/C(=C\c3ccc(-c4cccc(C(=O)O)c4C)o3)C2=O)c1	-1	4	29*	-8	3	8	35*
N#Cc1cnn2c3c(cnc12)C(=O)N1CCc2ccccc2C1C3 (stereo not given)	0	3	42*	0	10	8	44*
Cc1nc(-c2ccc(S(=O)(=O)N3CCN(C4c5ccccc5-c5ccccc54)CC3)s2)cs1	-7	-12	-8	-13	-4	-26	/
O=C(c1ccccc1)c1ccc(C(=O)N2CCN(c3ccc(O)cc3)CC2)cc1	/	19	/	/	/	/	/
CC(=O)c1ccc(OCC(O)CN2CCN(CCN3C(=O)c4cccc5cccc(c45)C3=O)CC2)cc1 (stereo not given)	1	3	53*	2	2	-4	59*	LYPLA2 ABPP=20
COC(=O)c1ccc(C(=O)N2CCCC(N3CCN(c4ccccc4)CC3)C2)nc1 (stereo not given)	-2	8	0	-4	0	-7	/
CCOC(=O)c1c(C)[nH]c(C)c1C(=O)COC(=O)c1ccc([N+](=O)[O-])s1	/	23	-4	1	3	/	/
CCOC(=O)c1[nH]c(CN2CCN(c3ccc(OC)cc3)CC2)c(C(=O)OCC)c1C	3	13	27*	2	-2	3	-2
C/C(Cn1nnc2ccccc21)=N\NC(=O)c1ccc(Br)cc1	3	3	0	0	-5	3	/
Cc1cccc(NC(=S)NNc2cccc(Cl)c2)c1	0	7	4	2	-2	22	/
CSc1nncc(/C(C)=N\Nc2cccc(C)c2)n1	5	11	-6	1	3	23	/
CC(C)NC(=O)NC(=O)COC(=O)c1cc(S(=O)(=O)N2CCCCC2)ccc1N1CCOCC1	-1	12	27*	0	1	1	24
Cc1nc([N+](=O)[O-])cn1CC(=O)Nc1ccc([N+](=O)[O-])cc1	3	14	33*	1	0	5	41*
SMILES	Fam108B inh	PREPL inhibitor	LYPLA2 inh	PME-1 inh	LYPLA1 counter	GSTO1 counter	LYPLA2 conf	others
COc1cccc(N2CCN(C(=O)c3oc4ccccc4c3NC(=O)Cc3ccc(OC)c(OC)c3)CC2)c1	1	4	0	-1	-2	0	/
O=C(N/C(=C/c1ccco1)C(=O)N1CCCCC1)c1cccs1	-3	6	3	-1	0	-2	/
COC(=O)c1[nH]c2cccc(OC)c2c1NC(=O)CN1CCN(c2cccc(OC)c2)C(C)C1 (stereo not given)	3	11	7	5	4	-4	/
O=C(OCc1cccc(Cl)c1)c1cc(S(=O)(=O)N2CCCCC2)ccc1N1CCOCC1	1	3	-6	9	-2	-1	/
COc1ccc(-n2c(C)cc(C(=O)Cn3nnc4ccccc4c3=O)c2C)cc1	-2	-2	27*	-13	-1	10	20
CCc1ccc(C(=O)Cn2ncc(Cl)c(Cl)c2=O)cc1	-6	13	31*	-10	-4	21	35*
CC1CCCC(NC(=O)CSC2CCCCC2)C1C (stereo not given)	9	-4	5	4	3	10	/
COc1ccc(N2CCN(C(=O)c3ccc(CNc4c(N5CCOCC5)c(=O)c4=O)cc3)CC2)cc1	3	19	52*	-3	1	0	58*	LYPLA2 ABPP=35
CC(=O)c1ccc(N2CCN(C(=O)CCCn3c(=S)[nH]c4cc5c(cc4c3=O)OCO5)CC2)cc1	1	-97	52*	-1	11	4	51*	LYPLA2 ABPP=13
NNC(=O)c1oc2nc(-c3ccccc3)cc(-c3ccccc3)c2c1N	7	6	32*	5	-1	4	9
COc1cccc(S(=O)(=O)NCc2ccc(C(=O)N3CCN(c4ccccc4)CC3)cc2)c1	-1	4	20	5	2	0	/
CCN(c1ccccc1)S(=O)(=O)c1ccc(OC)c(NC(=O)Cc2ccc(F)cc2)c1	/	1	-12	0	-11	/	/
O=C(Nc1ccc(F)cc1F)c1cc2nc3c(c(C(F)(F)F)n2n1)CCCC3	2	18	-5	0	0	-1	/
O=C(CSCc1ccccc1Cl)Nc1c[nH]c(=O)[nH]c1=O	-5	-5	39*	4	2	1	-3
O=C(OCCOc1cccc(Cl)c1)c1cc(S(=O)(=O)N2CCCCC2)ccc1N1CCOCC1	-1	15	53*	1	13	-6	58*
CC(=O)c1ccc(N2CCN(C(=O)Nc3ccc(C(C)C)cc3)CC2)cc1	1	6	48*	5	3	0	42*
